Screening results: PubChem, National Center for Advancing Translational Sciences (NCATS)
LmPK inhibitor = LmPK (Leishmania mexicana) enzyme inhibition; purified LmPK, Kinase-Glo ATP luminescence, 1 h; Potency, µM (titrated, usually from 57.5 µM), for the others: at the highest dose activity change, negative = inhibition, most hits filed as inhibitors; hit rate 0.37% among 290,000; AID 1721; further: potency means the concentration at half of the fitted maximal effect; on the % scale 0 is the no-effect control and ±100 the full control effect
Target sequence (Q27686 whole entry, looked up): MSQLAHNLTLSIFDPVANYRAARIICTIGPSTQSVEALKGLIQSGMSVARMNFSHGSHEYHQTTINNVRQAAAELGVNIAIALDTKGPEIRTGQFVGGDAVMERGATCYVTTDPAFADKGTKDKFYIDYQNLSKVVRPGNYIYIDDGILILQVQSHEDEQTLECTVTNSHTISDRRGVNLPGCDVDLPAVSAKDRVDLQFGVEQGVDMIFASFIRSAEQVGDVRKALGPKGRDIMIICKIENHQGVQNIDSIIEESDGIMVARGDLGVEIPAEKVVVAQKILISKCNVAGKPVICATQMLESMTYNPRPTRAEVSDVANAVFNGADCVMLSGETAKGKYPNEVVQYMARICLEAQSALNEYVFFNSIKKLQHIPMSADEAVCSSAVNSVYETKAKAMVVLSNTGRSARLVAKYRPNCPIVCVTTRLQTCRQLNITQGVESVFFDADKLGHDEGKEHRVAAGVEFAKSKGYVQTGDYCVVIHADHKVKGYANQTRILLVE
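0.1 nM LmPK, 0.5 mM PEP, 0.1 mM ADP; 50 mM imidazole pH 7.2, 7 mM MgCl2, 50 mM KCl; 1 h RT. Kinase-Glo luminescence readout, normalized to no-enzyme (full inhibition) and uninhibited wells.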
Cycloheximide cs = affects cycloheximide protein synthesis inhibition readout, counter-screen | cell reporter, cycloheximide protein synthesis inhibition counterscreen | max response, % | hit rate 12% among 300,000 | AID 2314; in the data active means max response mostly above about 13%, no sharp cut-off; inactive means mostly below about 14%; further: read at 38.3 µM for the half of the compounds with a filed dose; 0% is about no effect
Tb PYK inh = T. brucei pyruvate kinase inhibition; Q57TT1; TbPYK enzyme, Kinase-Glo Plus ATP luminescence, 45 min; Potency, µM (titrated, usually from 76.8 µM), for the others: top-dose activity, negative = inhibition, actives largely listed as inhibitors; hit rate 0.12% among 410,000; AID 624173; further: potency means the concentration at half of the fitted maximal effect; on the % scale 0 is the no-effect control and ±100 the full control effect; nearly all actives have a fitted effect of over 50% in size
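Assay buffer: 50 mM TEA pH 7.2, 100 mM KCl, 10 mM MgCl2, 0.05% BSA, 0.01% Tween-20. Pyruvate kinase from T. brucei plus substrate met compound, then ADP (130 uM final). Luminescence was read post 45 min RT.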
Shiga toxin inh = inhibitors of Shiga toxin in Vero cells; AID 2315; Vero cells, Shiga toxin protein synthesis inhibition reporter; inhibition, % at 38.7 µM; hit rate 9.2% among 290,000; in the data active means inhibition mostly above about 28%, no sharp cut-off; inactive means mostly below about 43%; further: 0% is about no effect
RE007 growth inh = less growth of the S. pombe RE007 Vpr strain; S. pombe RE007 Vpr strain, BacTiter-Glo ATP luminescence, 24 h; hit rate 0.21% among 360,000; AID 651644; Potency, µM (doses to about 92.2 µM), without a hit: at the top dose activity change, negative = less growth, usual class: inhibitors; active means well fitted falling curve with a large enough effect; inconclusive means small, poorly fitted or top-dose-only effect; inactive means no such curve, though single readings can be large or run the other way; further: potency means the concentration at half of the fitted maximal effect; on the % scale 0 is the no-effect control and ±100 the full control effect; nearly all actives have a fitted effect of over 50% in size
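Fission yeast strain RE007, carrying one chromosomally integrated HIV-1 vpr copy, was seeded at OD 0.01 in PMG+AL medium with 23 nL pinned compound. After 24 h at 30 °C and 99% humidity, viability was read by BacTiter-Glo luminescence.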
Giardia FBPA inh = blocks Giardia fructose-bisphosphate aldolase activity; A8B2U2; purified Giardia FBPA; Potency, µM (doses to about 59.6 µM), for inactives: top-dose activity, negative = inhibition, hits mostly inhibitors; hit rate 0.71% among 290,000; AID 2451; further: potency means the concentration at half of the fitted maximal effect; on the % scale 0 is the no-effect control and ±100 the full control effect; nearly all actives have a fitted effect of over 55% in size
Target sequence (A8B2U2 whole entry, looked up): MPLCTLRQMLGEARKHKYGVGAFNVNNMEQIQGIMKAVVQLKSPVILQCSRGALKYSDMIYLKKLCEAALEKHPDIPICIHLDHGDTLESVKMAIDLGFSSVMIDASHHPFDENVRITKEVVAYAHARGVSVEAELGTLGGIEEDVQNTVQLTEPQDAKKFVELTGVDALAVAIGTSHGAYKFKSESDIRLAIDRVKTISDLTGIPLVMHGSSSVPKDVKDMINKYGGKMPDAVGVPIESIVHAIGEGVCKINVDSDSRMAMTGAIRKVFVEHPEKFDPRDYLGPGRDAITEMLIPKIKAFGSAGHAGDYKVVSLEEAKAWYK
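40 nM FBPA preincubated 10 min at RT with compound (up to 57.5 uM final), then substrate plus GAPDH/TPI/NAD/arsenate coupling and diaphorase/resazurin added. Fluorescence read after 20 min at RT, 525/598 nm.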
Active calls of the source: *; ? = inconclusive; nt = not tested or not shown; [ ] = another dose, or the depositor's remark. Many of the other results were omitted from the sample, so hits are more common in it than they were. Unless noted, the call rests on the fitted dose curve; in most records, active means well fitted curve in the direction sought with a large enough effect; inconclusive means small, poorly fitted or top-dose-only effect, or another doubt; inactive means no such curve, though single readings can be large; an effect the other way counts as inactive or inconclusive.

SMILES	LmPK inhibitor	Cycloheximide cs	Tb PYK inh	Shiga toxin inh	RE007 growth inh	Giardia FBPA inh
Cc1nc2cc(NC(=O)COc3ccc(C#N)cc3)ccc2n1-c1ccccc1	2.0%	8.1	-1.5%	-7.5	0.3%	3.4%
O=C(Nc1nc(-c2ccc(-c3ccccc3)cc2)cs1)C1CCCO1 (stereo unspecified)	-23.4%	21.8	2.6%	15.5	-15.7%	3.5%
Cc1sc(N)nc1-c1ccc(Oc2ccccc2)cc1	1.5%	19.3*	1.1%	78.0	?	6.3%
CCOC(=O)N/N=C1/C[C@@H](O)[C@@H](O)[C@@H]2[C@@H]3C(=O)N(C(C)(C)C)C(=O)[C@H]3CC[C@@H]12	nt	nt	nt	nt	nt	-1.3%[12.9 µM]
Cc1ccc(N2CC(c3nnc(Cc4ccc(F)cc4)o3)CC2=O)cc1 (stereo unspecified)	nt	nt	3.3%	nt	nt	nt
CN(CC(=O)Nc1nc2ccccc2s1)S(=O)(=O)c1ccccc1	4.8%	29.0*	-5.4%	61.0*	2.4%	4.4%
COc1cccc(Nc2ccc(-n3ccnc3)nn2)c1	-0.2%	6.2	2.9%	-4.5	-6.5%	2.4%
CCOc1ccc(C(=O)N/N=C(\c2ccccc2)c2ccccn2)cc1	7.0%	42.3*	1.3%	61.4*	0.0%	11.9%
Cc1cc(O)ccc1Nc1nc(-c2cccs2)cs1	?	35.8*	5.7%	69.2*	-26.6%	-2.0%
COc1ccc(/C=C/C(=O)O)cc1	nt	4.7	-6.2%	21.4	7.5%	6.6%
Nc1ccc(OCc2ccccc2)cc1	4.0%	17.1*	-1.0%	36.2*	-6.5%	-13.9%
COc1cccc(-c2cc(C(=O)N3CCN(c4ncccn4)CC3)c3ccccc3n2)c1	-0.7%	19.5*	7.9%	58.7*	20.7%	2.3%
O=C(Nc1ccc(Oc2cccnc2)cc1)c1ccccc1F	-7.1%	25.7*	1.3%	63.5	-15.0%	-5.0%
COc1cccc(OCc2nc3ncc(Br)cc3[nH]2)c1	5.9%	16.9*	13.5%	31.3	-11.7%	-11.6%
COc1ccccc1CNC(=O)c1cccc(NC(=O)N2CCSc3ncccc32)c1	nt	nt	0.6%[15.4 µM]	nt	nt	nt
CCOC(=O)CSc1nc(C)c2cc(C)c(C)cc2n1	4.7%	24.6	-1.4%	14.3	-5.1%	-0.2%
CC(C)(C)n1cc(C(=O)c2ccc3ccccc3c2O)cn1	-1.6%	25.0	-0.7%	46.4*	-22.4%	-12.1%
COc1ccc(NC(=O)Cc2ccc(NC(=O)N3CCCCc4ccccc43)cc2)c(OC)c1	nt	nt	-4.5%	nt	nt	nt
CCc1ccc(-n2nc3ccc(NC(=O)COc4ccc(OC)cc4)cc3n2)cc1	nt	nt	-10.3%	nt	nt	nt
COc1ccccc1-c1nn2c(-c3ccco3)nnc2s1	2.7%	67.7*	-9.9%	112.5*	2.6%	-8.5%
O=C(O)c1cc(-c2ccccc2)n[nH]1	-7.8%	-2.1	0.2%	4.3	nt	-0.3%
COc1nc(NCCc2ccc(OC)c(OC)c2)nc(Nc2ccccc2)n1	7.7%	54.4*	-1.9%	nt	14.7%	-8.9%
CCn1c(C)c(C2N3CC4(C)CN2CC(C)(C3)C4=O)c2ccccc21 (stereo unspecified)	nt	nt	1.8%	nt	nt	nt
CCN(CC)CCCN(Cc1cc2cc3c(cc2[nH]c1=O)OCO3)C(=O)Nc1ccccc1OC	-1.6%	-1.3	-4.9%	-4.7	-18.5%	-0.1%
CC(CNC(=O)Cn1ncc2c3ccccc3n(Cc3cccc(Cl)c3)c2c1=O)c1ccccc1 (stereo unspecified)	nt	nt	-5.8%	nt	nt	nt
SMILES	LmPK inhibitor	Cycloheximide cs	Tb PYK inh	Shiga toxin inh	RE007 growth inh	Giardia FBPA inh
Cc1nnc(SCC(=O)N/N=C/c2ccc(-c3ccc(C)c(Cl)c3)o2)s1	-0.5%	17.4*	-9.7%	39.6	-0.4%	-5.2%
CC(C)c1nc(C#N)c(NCCCn2ccnc2)o1	-2.1%	5.1	34.5%	-16.0	-5.5%	-10.9%
Cc1csc(NC(=O)c2ccc(Cl)nc2)n1	-2.2%	46.6*	1.1%	56.6*	-14.0%	-7.6%
C/C(=N\NC(=S)Nc1cc(S(=O)(=O)N2CCOCC2)ccc1Cl)c1ccccc1F	-1.5%	58.8*	-20.6%	74.6*	6.6%	6.5%
COc1ccccc1NC(=O)Nc1nc(C(C)(C)C)cs1	8.5%	20.7*	-6.7%	49.5	2.3%	-17.7%
CC1(C)C(O)C=C[C@@]2(C)C1CC(=O)O[C@@]1(C)C3=CC(=O)OC(c4ccoc4)[C@]3(C)CCC21 (stereo partly specified)	nt	nt	nt	nt	nt	4.1%
CCOC(=O)CSc1nc(CC)nc2ccccc12	3.6%	2.1	-1.2%	-6.7	-0.1%	1.1%
CCCn1c(CNc2ccc(Br)cc2)nc2ccccc21	13.7%	17.4*	9.0%	38.7	-7.6%	-13.2%
CN(C)c1nc(-c2ccc3c(c2)OCO3)nc2ccccc12	nt	nt	nt	nt	nt	-16.9%
Cc1sc(N/N=C/c2cccnc2)nc1-c1ccc(Cl)cc1	1.6%	15.0*	-1.9%	16.9	-6.1%	-1.6%
CCC1(CCC(C)C)C(=O)NC(=O)NC1=O	nt	nt	0.5%[157 µM]	nt	nt	nt
CC(/C=C/c1ccccc1)=N\Nc1nc(-c2ccccc2)cs1	0.3%	1.7	-6.3%	11.8	1.7%	-23.5%
Cc1ccc(NC(=O)Nc2cc(C)on2)cc1	-17.2%	47.5*	0.4%	75.3*	11.4%	-7.7%
CC(=O)c1ccc(NC(=O)Cn2nc(C(F)(F)F)c3c2CCCC3)cc1	nt	nt	-2.1%	nt	nt	nt
c1coc(-c2nn3c(-c4ccco4)nnc3s2)c1	10.4%	10.3*	-8.7%	11.9	1.7%	-4.7%
O=C(Nc1ccc(F)cc1F)C1CCN(c2ncccn2)CC1	nt	nt	-2.7%	nt	nt	nt
CCCCc1nnc(NC(=O)C2=COCCO2)s1	-2.9%	39.6*	5.5%	68.8*	-1.4%	nt
COc1ccc(-c2nc(C)c(CCNC(=O)c3cccc(C)c3)s2)cc1OC	nt	nt	-4.2%	nt	nt	nt
COc1cccc(NC(=O)CSC2=Nc3ccccc3N=C(c3ccc(F)cc3)C2)c1	nt	nt	5.3%	nt	nt	nt
O=C(Cc1c(F)cccc1Cl)Nc1nc2ccccc2s1	4.4%	38.3*	2.8%	113.0*	-15.1%	-7.2%
COc1ccccc1NC(=O)Cn1c(=O)n(Cc2ccccc2)c(=O)c2sc3ccccc3c21	nt	nt	-5.2%	nt	nt	nt
COc1cc(/C=C(\C#N)C(=O)NCC2CCCO2)ccc1O (stereo unspecified)	0.3%	-1.8	1.4%	-11.9	-2.7%	-12.6%
Cc1ccc(NC(=O)Nc2ccc3c(c2)nc(C)n3C)cc1C	-0.9%	44.8*	nt	107.8*	nt	-0.2%
CCc1cccc(C)c1NC(=O)C(CC)Sc1nc2ccncc2[nH]1 (stereo unspecified)	nt	nt	-6.3%	nt	nt	nt
